Inconclusive results are not listed. Activity calls are given as the source filed them. Calls follow the shape of the dose curve; as a rule, active = well fitted curve in either direction with a large enough effect (not every such curve was filed as active); inconclusive = small, poorly fitted or top-dose-only effect, or another doubt; inactive = flat fitted curve, though single readings scatter.
The molecules below were run against Mitogen-activated protein kinase 10 (Mus musculus) (UniProt Q61831) (assay: JNK3 AlphaScreen Assay (AID 530;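 also: kinase came from lysate of stimulated human HepG2 cells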)). Conditions: JNK3 lysate, c-Jun phosphorylation; series mostly up to 57.1 µM; activity change, negative = inhibition: at the top concentration.
Description: NIH Chemical Genomics Center [NCGC]
NIH Molecular Libraries Screening Centers Network [MLSCN]
The c-jun N-terminal kinase (JNK) family are serine/threonine protein kinases that phosphorylate c-jun, a component of the transcription factor […] (AP-1). JNK kinases are members of the mitogen-activated protein kinase family including the extracellular regulated kinases and p38 kinases. Three JNK genes (JNK 1, 2, and 3) have been identified in humans so far. JNK1 and JNK2 have a broad distribution and JNK3 is primarily found in neuronal tissues and cardiac myocytes.
JNK3 has been under consideration as a target for the treatment of neurodegenerative disorders. […] JNK pathway is also involved in pathological process in a mouse model of Parkinson's disease (Xia et al., 2001).
Given these potential tissue distributions and links to neuroprotection, JNK3 inhibitors should provide useful investigational tools to study the role of this kinase in several diseases including, arthritis, stroke, myocardial infarction, ischemic injury and Parkinson's disease.
A homogeneous AlphaScreen is developed to measure the activity of JNK3. AlphaScreen is a two bead-based proximity-dependent chemical energy transfer luminescent assay platform. The phosphorylation of a biotinylated c-jun substrate by JNK3 can be detected with an antibody raised against phosphorylated c-jun. This process brings streptavidin donor beads and Protein-A acceptor beads to within a proximity range of <200 nm, and subsequently lead a chemical luminescent reaction upon exciting donor beads with 680 nm laser excitation light. Inhibition of JNK3 activity by small molecules and subsequent decrease in the antibody binding to biotinylated c-jun could attenuate or abolish this chemical luminescent reaction.
Yang DD, Kuan CY, Whitmarsh AJ, Rincon M, Zheng TS, Davis RJ, Rakic P and Flavell RA (1997) Absence of excitotoxicity-induced apoptosis in the hippocampus of mice lacking the Jnk3 gene. Nature 389:865-870. [PMID: 9349820]
Herdegen T, Claret FX, Kallunki T, Martin-Villalba A, Winter C, Hunter T, and Karin M (1998) Lasting N-terminal phosphorylation of c-Jun and activation of c-Jun N-terminal kinases after neuronal injury. J.Neurosci. 18:5124-5135. [PMID: 9651196]
Xia XG, Harding T, Weller M, Bieneman A, Uney JB and Schulz JB (2001) Gene transfer of the JNK interacting protein-1 protects dopaminergic neurons in the MPTP model of Parkinson's disease. Proc.Natl.Acad.Sci.U.S.A. 98:10433-10438.
NCGC Assay Protocol Summary:
GST-cJun (1-79) (Stratagene, La Jolla CA, #205145) was biotnylated by PerkinElmer (PerkinElmer-BioSignalInc. Montreal, Canada) and was detectable by the streptavidin Donor beads. Anti-(phospho)cJun (Ser73) antibody was from UpState (Charlottesvilles, VA, #06-659). JNK3-containing lysates were generated from HepG2 cells and pre-activated by interleukin1-beta and tumor necrosis factor alpha. All reagents were stored at -20 C before using. Phosphorylated biotinylated-GST-cJun was recognized by Anti-(phospho)cJun (Ser73) antibody and this process brings acceptor and donor beads together. Therefore JNK3 phosphorylation of cJun can be measured by Alpha reading by EnVision (PerkinElmer, Boston, MA).
The composition of kinase buffer was (in mM) 20 tris- HCl (pH 7.6) 10 MgCl2, 1 DTT, and 0.1 Na3VO4 and 0.01% Tween-20. Beads were diluted in detection buffer containing (in mM) 20 tris-HCl (pH 7.7), 20 NaCl and 80 EDTA and 0.3% BSA. The assay was performed at room temperature. All compounds were screened as titrations from 0.6 nM to 46 uM final concentration. The assay was performed in 1536-well format (white solid bottom and untreated) as follows:
Sequence,Parameter,Value,Description
1,Reagent,3 uL,Biotin-GST-cJun, Anti-(phospho)cJun and pre-activated JNK3-containing lysates
2,Compound,23 nL,Final concentration was 0.6nM to 46uM
3,Time,15 minutes,Room Temperature
4,Reagent,1 uL,ATP final concentration 10uM
6,Reagent,0.5 uL,2ng/well bead mixture
[…]
In the case of CSC([N-]/N=C/c1cccc(C)n1)=[S]=[Cu].CS[C@H]([S-])[N-]/N=C/c1cccc(C)n1, the activity change, negative = inhibition is reported as -6.87% [at 11.4 µM] (inactive).
For CC(C#N)CCC#N (stereo not given), the “activity change, negative = inhibition” value was -14.3% (inactive).
With NS(=O)(=O)C[C-]1C=C[CH]([Sb-]([Cl])([Cl])([Cl])([Cl])[Cl])C=C1.c1ccncc1 (stereo not given) the activity change, negative = inhibition was 4.62% [at 11.4 µM] (inactive).
With c1ccc(NNc2ccccc2)cc1 the “activity change, negative = inhibition” value was -14.6% (inactive).
For CCN=C=NCCCN(C)C, the activity change, negative = inhibition was -0.714% [at 11.4 µM] (inactive).
CN(C)C(=O)Nc1ccc(Cl)cc1 was tested, and the “activity change, negative = inhibition” value was -13.6% (inactive).
For Nc1ccccc1-c1ccccc1, the “activity change, negative = inhibition” value was 8.45% (inactive).
With Cc1ccc(NC(=[OH+])c2cc3ccccc3cc2O)c(C)c1.Cc1ccc(NC(=[OH+])c2cc3ccccc3cc2O)c(C)c1.[Ni] the activity change, negative = inhibition was 1.02% [at 11.4 µM] (inactive).
For Nc1ccc(S(=O)(=O)c2ccc(NCN3C(=O)NC(=O)C(=O)C3=O)cc2)cc1, the activity change, negative = inhibition was 1.4% [at 11.4 µM] (inactive).
In the case of CC[C@@]1(O)C(=O)OCc2c1cc1n(c2=O)Cc2cc3c(NC(=O)CN)cccc3nc2-1, the activity change, negative = inhibition is reported as -2.05% [at 11.4 µM] (inactive).
With CC1(C)N=C(N)N=C(N)N1c1cccc(C(=O)Nc2ccc(S(=O)(=O)F)cc2)c1 the activity change, negative = inhibition was 7.01% [at 11.4 µM] (inactive).
O=C(NCP(=O)(O)O)c1cccnc1 was tested, and the activity change, negative = inhibition was 0.703% [at 11.4 µM] (inactive).
In the case of Nc1ccc(Cc2ccc(N)cc2)cc1, the “activity change, negative = inhibition” value is reported as 4.57% (inactive).
For Nc1ccc(Cc2ccc(N)c(Cl)c2)cc1Cl, the “activity change, negative = inhibition” value was -8.38% (inactive).
COc1cc2cc(c1Cl)N(C)C(=O)C[C@H](OC(=O)C(C)C)[C@]1(C)O[C@@H]1[C@@H](C)[C@H]1C[C@](O)(NC(=O)O1)[C@@H](OC)/C=C\C=C(\C)C2 was tested, and the activity change, negative = inhibition was 2.93% [at 11.4 µM] (inactive).
With CCSCC[C@H](N)C(=O)O the activity change, negative = inhibition was 3.04% [at 11.4 µM] (inactive).
Cc1cc(-c2ccc(N)c(C)c2)ccc1N was tested, and the “activity change, negative = inhibition” value was -15.9% (inactive).
With CC12CC1(C)C(=O)N(c1cc(Cl)cc(Cl)c1)C2=O (stereo not given) the “activity change, negative = inhibition” value was 18.3% (inactive).
With N#CCCC#N the “activity change, negative = inhibition” value was -2.24% (inactive).
In the case of CC(C)(C)C(=O)CP(=O)(O)O, the activity change, negative = inhibition is reported as 5.32% [at 11.4 µM] (inactive).
For Clc1cc(Cl)c(Cl)c(Cl)c1, the “activity change, negative = inhibition” value was -8.07% (inactive).
In the case of COc1ccc(C(=O)O[C@H]2CC[C@@]3(C)[C@H]4CC[C@H]5[C@]3(C[C@]3(O)[C@H]6CN7C[C@H](C)CC[C@H]7[C@](C)(O)[C@]6(O)[C@H](O)C[C@]53O)O[C@]24O)cc1OC, the activity change, negative = inhibition is reported as -0.646% [at 11.4 µM] (inactive).
For CC(C)Br, the “activity change, negative = inhibition” value was -5.4% (inactive).
CCN(CC)CCn1ncc2c(N)ncnc21 was tested, and the activity change, negative = inhibition was -1.5% [at 11.4 µM] (inactive).
NNc1nncn1N was tested, and the activity change, negative = inhibition was 3.94% [at 11.4 µM] (inactive).
For Oc1cc(Cl)c(Cl)c(Cl)c1Cl, the “activity change, negative = inhibition” value was 21.6% (inactive).
C[C@H]1CC[C@@]2(NC1)O[C@@H]1C[C@@H]3[C@@H]4CC=C5C[C@@H](O)CC[C@]5(C)[C@@H]4CC[C@]3(C)[C@H]1[C@@H]2C was tested, and the activity change, negative = inhibition was -0.366% [at 11.4 µM] (inactive).
In the case of CCNCCC1(CC)C(=O)NC(=O)NC1=O, the activity change, negative = inhibition is reported as 3.87% [at 11.4 µM] (inactive).
For Cc1ncc([N+](=O)[O-])n1CCN=[N+]=[N-], the activity change, negative = inhibition was 2.72% [at 11.4 µM] (inactive).
O=S(=O)(O)F was tested, and the “activity change, negative = inhibition” value was -13.4% (inactive).
In the case of O=[N+]([O-])c1cccc(O)c1, the “activity change, negative = inhibition” value is reported as -1.79% (inactive).
NCCP(=O)(O)O was tested, and the activity change, negative = inhibition was 3.4% [at 11.4 µM] (inactive).
For C[N+]1(C)C2CC[C@H]1CC(OC(=O)[C@@H](CO)c1ccccc1)C2 (stereo not given in full), the activity change, negative = inhibition was 2.63% [at 11.4 µM] (inactive).
O=C(O)CS(=O)(=O)C(c1ccccc1)c1ccccc1 was tested, and the activity change, negative = inhibition was 1.62% [at 11.4 µM] (inactive).
COc1cccc2c1C(=O)c1c(O)c3c(c(O)c1C2=O)C[C@](O)(/C(C)=N\O)C[C@@H]3O[C@H]1C[C@H](N)[C@@H](O)[C@H](C)O1 was tested, and the activity change, negative = inhibition was -16.4% [at 11.4 µM] (inactive).
With Oc1ccc(Cl)c(Cl)c1 the “activity change, negative = inhibition” value was 17.3% (inactive).
In the case of O=C1C[C@@H]2OCC=C3CN4CC[C@]56c7ccccc7N1[C@@H]5[C@@H]2[C@H]3C[C@H]46 (tested in a mixture with another compound), the activity change, negative = inhibition is reported as 1.78% [at 11.4 µM] (inactive).
In the case of N[C@@H](CP(=O)(O)O)C(=O)O, the activity change, negative = inhibition is reported as 5.7% [at 11.4 µM] (inactive).
In the case of OCC(Cl)CCl (stereo not given), the “activity change, negative = inhibition” value is reported as 9.35% (inactive).
C=COC(C)=O was tested, and the “activity change, negative = inhibition” value was 9.65% (inactive).

From PubChem BioAssay (NCATS)
% is scaled to controls: 0 for no effect and ±100 for the full control effect.
